Activity calls are given as the source filed them. Unless noted, the rule behind the calls is not given here.

Z-score and composite z-score data for seven compounds are collected here from PubChem BioAssay.

Test [1] in a line: compound effects on lung adenocarcinoma cell viability – A549, calcein-AM fluorescence, 48 h, basal, profiling panel (AID 1162). Note: test concentration not given here. The note with it: higher = more signal.
Test [2] can be described thus: compound effects on differentiated 3T3-L1 adipocyte viability – cell-based, 3T3-L1 adipocytes, calcein-AM fluorescence, 48 h, basal, profiling panel (AID 1163). Note: test concentration not given here. Conditions: 3T3-L1 adipocytes viability, higher = more signal.
Test [3] in a line: compound effects on hepatocellular carcinoma cell viability – HepG2, calcein-AM fluorescence, 48 h, basal, profiling panel (AID 1164). Note: test concentration not given here. Conditions: higher = more signal.
A short description of test [4]: compound effects on multiple myeloma cell viability – MM1S, calcein-AM fluorescence, 48 h, basal, profiling panel (AID 1165).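 Note: viability of MM1S multiple myeloma cells under basal unstimulated conditions; test concentration not given here.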 The note with it: higher = more signal.
Test [5] is described as follows: calcein-AM signal in unstimulated myeloma cells – cell-based, calcein-AM fluorescence, 48 h, PK04 Diversity Set, profiling panel (AID 1166).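 Note: cells grown under basal conditions without added stimulus; test concentration not given here.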 Conditions: RPMI8226 myeloma viability, higher = more signal.
Test [6] can be described thus: JC-1 mitochondrial signal, unstimulated HepG2 cells – cell-based, JC-1 fluorescence, 24 h, 100 nL compound, profiling panel (AID 1167). Note: test concentration not given here. Conditions: HepG2 mitochondrial potential, higher = more signal.
A short description of test [7]: JC-1 mitochondrial signal, unstimulated adipocytes – cell-based, JC-1 fluorescence, 3T3-L1 adipocytes, 24 h, 100 nL compound, profiling panel (AID 1168). Note: test concentration not given here. Conditions: JC-1 mitochondrial fluorescence, higher = more signal, called active from +8 up or from −8 down.
Test [8] is described as follows: JC-1 mitochondrial signal, unstimulated myeloma cells – cell-based, JC-1 fluorescence, RPMI8226, 24 h, 100 nL compound, profiling panel (AID 1169). Note: test concentration not given here. The note with it: JC-1 mitochondrial potential fluorescence, higher = more signal.
Test [9] is described as follows: JC-1 mitochondrial signal, unstimulated MM1S myeloma – cell-based, JC-1 fluorescence, 24 h, 100 nL compound, profiling panel (AID 1170). Note: test concentration not given here. The note with it: MM1S mitochondrial potential, higher = more signal.
A short description of test [10]: resazurin metabolic signal in A549 cells – cell-based, resazurin fluorescence, 24 h, PK04 Diversity Set, profiling panel (AID 1171). Note: test concentration not given here. Conditions: A549 viability, higher = more signal, called active from +8 up or from −8 down. Background: The colour change of resazurin is a common sign of viable cells or microbes.
Test [11] is described as follows: resazurin metabolic signal in HepG2 cells – cell-based, resazurin fluorescence, 24 h, PK04 Diversity Set, profiling panel (AID 1172). Note: test concentration not given here. The note with it: HepG2 viability, higher = more signal.
Test [12] is described as follows: budding yeast growth changes without added modifier – OD600, strain BY4716, 24 h, basal condition, primary screen (AID 1173). Conditions: S. cerevisiae BY4716 growth, OD600, 24 h; higher = more signal, called active from +8 up or from −8 down.
A short description of test [13]: viability profiling in MM1S myeloma cells – cell-based, resazurin fluorescence, basal, 24 h, PK04 Diversity Set, profiling panel (AID 1174). Note: test concentration not given here. The note with it: higher = more signal, called active from +8 up or from −8 down.
The target in test [14] is Dihydroorotate dehydrogenase (quinone), mitochondrial (Plasmodium falciparum (isolate 3D7)) (UniProt Q08210). The experiment in a line: inhibition of P. falciparum DHODH – biochemical, C-terminal His tag, absorbance 600 nm, primary screen (AID 1175).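 Note: recombinant parasite enzyme with a five histidine tag at its C terminus; test concentration not given here.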 Conditions: PfDHODH enzyme, DCIP absorbance 600 nm; higher = more signal, called active from +8 up or from −8 down.
Sequence of Dihydroorotate dehydrogenase (quinone), mitochondrial (Plasmodium falciparum (isolate 3D7)) (Q08210 whole entry, looked up): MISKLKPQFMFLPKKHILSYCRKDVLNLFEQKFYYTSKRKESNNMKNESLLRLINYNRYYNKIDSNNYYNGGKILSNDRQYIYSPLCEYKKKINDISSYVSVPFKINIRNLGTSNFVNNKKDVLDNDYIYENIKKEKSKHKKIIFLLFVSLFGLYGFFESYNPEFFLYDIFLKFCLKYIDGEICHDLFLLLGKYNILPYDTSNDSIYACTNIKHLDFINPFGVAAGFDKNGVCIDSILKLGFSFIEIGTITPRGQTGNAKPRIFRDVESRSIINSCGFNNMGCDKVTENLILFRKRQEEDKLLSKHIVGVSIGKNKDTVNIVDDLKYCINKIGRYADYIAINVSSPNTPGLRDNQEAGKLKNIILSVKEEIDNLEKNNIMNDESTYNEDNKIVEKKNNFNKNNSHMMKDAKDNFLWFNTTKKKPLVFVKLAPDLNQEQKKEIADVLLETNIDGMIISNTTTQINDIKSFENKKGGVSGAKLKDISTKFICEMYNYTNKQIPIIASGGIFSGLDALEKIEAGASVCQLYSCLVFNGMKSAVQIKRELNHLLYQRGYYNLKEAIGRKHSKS
Test [15] is described as follows: inhibition of PAO1 biofilm formation – strain PAO1, LB-PBS medium, absorbance 600 nm, primary screen (AID 1176). Note: test concentration not given here. Conditions: P. aeruginosa PAO1 growth/biofilm, A600, 12 h; higher = more signal.
Test [16] can be described thus: growth modulation of vineyard yeast isolate – strain RM11-1a, OD600, basal, 24 h, primary screen (AID 1177).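 Note: cultures grown under basal conditions with no added stressor; test concentration not given here.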 Conditions: S. cerevisiae RM11-1a growth, OD600, 24 h; higher = more signal, called active from +8 up or from −8 down.
Test [17] is described as follows: growth of efflux-deficient E. coli DRC39 – strain DRC39, OD650, 24 h, E. coli filamentation inducers, primary screen (AID 1178).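 Note: growth measured as culture turbidity by optical density at 650 nm; test concentration not given here.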 The note with it: E. coli DRC39 acrAB, higher = more signal, called active from +8 up or from −8 down.
The nature of test [18]: growth of efflux-deficient E. coli DRC39 – strain DRC39, OD650, 48 h, E. coli filamentation inducers, primary screen (AID 1179).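 Note: screen aims at cell division blockers that make cells filament.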 The note with it: E. coli DRC39 delta-acrAB growth, higher = more signal, called active from +8 up or from −8 down.
Test [19] in a line: viability profiling in RPMI8226 myeloma cells – cell-based, resazurin fluorescence, basal, 24 h, PK04 Diversity Set, profiling panel (AID 1180).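 Note: RPMI8826 multiple myeloma cell line at 5000 cells per well; test concentration not given here.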 Conditions: higher = more signal.
Test [20] deals with E3 ubiquitin-protein ligase XIAP (Homo sapiens) (UniProt P98170). The experiment in a line: small molecules binding XIAP protein – biophysical, small-molecule microarray, fluorescence 635 nm, primary screen (AID 1181).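 Note: score merges 667 nm emission and signal to noise over triplicate slides.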 Conditions: higher = more signal.
Sequence of E3 ubiquitin-protein ligase XIAP (Homo sapiens) (P98170 whole entry, looked up): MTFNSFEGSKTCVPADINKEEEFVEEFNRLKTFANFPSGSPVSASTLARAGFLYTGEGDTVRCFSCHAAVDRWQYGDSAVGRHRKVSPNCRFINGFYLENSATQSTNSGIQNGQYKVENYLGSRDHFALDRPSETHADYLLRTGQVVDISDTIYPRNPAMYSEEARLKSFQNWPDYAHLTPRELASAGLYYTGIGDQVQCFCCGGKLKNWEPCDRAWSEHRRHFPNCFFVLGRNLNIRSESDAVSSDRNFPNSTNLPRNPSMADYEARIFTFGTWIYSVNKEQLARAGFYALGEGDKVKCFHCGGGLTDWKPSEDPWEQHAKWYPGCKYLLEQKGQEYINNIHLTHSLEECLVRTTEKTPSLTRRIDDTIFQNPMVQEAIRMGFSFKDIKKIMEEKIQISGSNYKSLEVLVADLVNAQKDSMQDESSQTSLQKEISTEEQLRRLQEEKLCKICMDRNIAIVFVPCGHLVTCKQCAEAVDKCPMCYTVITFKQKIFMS

In the case of `COc1ccc(C(O)C2C=CC3C(=O)N(C)C(=O)C3N2N2CCCCC2)cc1OCc1ccccc1` (centres undefined), the z-score is 0.138 in test [1]; -0.393 in test [2]; -0.888 in test [3]; -0.25 in test [4]; 0.0629 in [5]; -1.8 in [6]. Also, the z-score was -0.693 (inactive) in test [7]; -0.813 in [8]; 0.536 in [9]; 2.31 (inactive) in test [10]; 1.06 in [11]; -1.21 (inactive) in test [12]. Besides, the z-score was 0.0046 (inactive) in [13]; 0.779 (inactive) in test [15]; 1.26 (inactive) in [16]; -0.738 (inactive) in test [17]; -0.811 (inactive) in test [18]; -2.38 in test [19]. The composite z-score is 1.05 (inactive) in test [14] and -0.0937 in test [20].
As to `C[C@H]1C2[C@H](Cc3ccccc3)NC(=O)[C@]23C(=O)N[C@H](Cc2ccccc2)C(=O)N[C@@H](Cc2ccccc2)C(=O)NC/C=C\C/C=C/C3[C@@H]2O[C@]12C` (some centres undefined), the z-score in test [1] is 0.373; in test [2], 0.353; in [3], 0.0599; in test [4], -0.442; in test [5] it was -1.35; in test [6] it was 1.24. Further, the z-score is 0.4 (inactive) in [7]; -0.52 in test [8]; 0.29 in test [9]; 0.276 (inactive) in test [10]; -0.204 in test [11]; -1.79 (inactive) in test [12]. Besides, the z-score is 1.03 (inactive) in test [13]; -0.234 (inactive) in test [15]; -0.617 (inactive) in [16]; 1.73 (inactive) in [17]; 0.9 (inactive) in test [18]; 0.724 in [19]. In addition, the figures for the composite z-score in test [14] and in test [20] were -0.427 (inactive) and 0.306, respectively.
As to `C=C(CCCC)C(=O)CC[C@@H](OC(C)=O)c1ccccc1OCCO`, the z-score was 0.509 in test [1]; -0.0795 in [2]; -0.54 in [3]; -2.62 in test [4]; -1.67 in test [5]; -0.684 in test [6]. Also, the z-score in test [7] was 1.08 (inactive); in test [8] it was -0.76; in test [9], 0.93; in test [10], 0.288 (inactive); in test [11], -0.0263; in test [12], -12.5 (active). In addition, the z-score in test [13] is 0.304 (inactive); in test [15], 0.0022 (inactive); in test [16], 2.05 (inactive); in test [17], 0.662 (inactive); in [18], 0.378 (inactive); in test [19], -0.277. Further, the results for the composite z-score in test [14] and in [20] were -2.71 (inactive) and -0.193, respectively.
Turning to `CC[C@@H]1C=C(C(=O)O)[C@H](c2ccccc2)N1S(=O)(=O)c1ccc([N+](=O)[O-])cc1`, the z-score is -0.353 in [1]; -0.49 in test [2]; 0.271 in test [3]; 0.0363 in [4]; 0.0806 in test [5]; 0.414 in test [6]. For the same compound, the z-score in test [7] is -0.375 (inactive); in [8], 0.769; in [9] it was -0.877; in [10], 0.0551 (inactive); in [11], 0.244; in test [12], 0.736 (inactive). Moreover, the z-score in test [13] is -0.253 (inactive); in test [15] it was -0.461 (inactive); in [16] it was -0.1 (inactive); in test [17] it was -2.44 (inactive); in test [18] it was -1.84 (inactive); in test [19], 0.0416. The composite z-score is 0.264 (inactive) in test [14] and 0.101 in test [20].
As for `COc1cc2c(cc1OC)CN(C(=O)[C@H]1[C@@H]3C(=O)O[C@@H](c4ccccc4)[C@@H](c4ccccc4)N3[C@@H](c3ccccc3OCCO)[C@]13C(=O)Nc1ccc(C#CC4(O)CCCCCC4)cc13)CC2`, the z-score in [1] is 0.434; in test [2], -0.0514; in test [3] it was 1.64; in [4], -0.988; in [5], -1.93; in [6], -0.198. The z-score is 0.994 (inactive) in [7]; -0.812 in [8]; -1.41 in [9]; -0.771 (inactive) in test [10]; 0.714 in test [11]; 0.0302 (inactive) in test [12]. Moreover, the z-score in test [13] is -0.492 (inactive); in [15], 2.63 (inactive); in test [16] it was 2.15 (inactive); in test [17] it was 0.667 (inactive); in [18], 1.61 (inactive); in test [19], 0.248. Moreover, the composite z-score in [14] was 0.682 (inactive); in test [20], -0.12.
`COC(=O)C1=CC(c2ccc(CO)cc2)=CC(C2CC2)N(Cc2sc3ccccc3c2Cl)C=C1C(=O)OC` (centres undefined): the z-score in test [1] was -0.905; in [2] it was 1.77; in test [3], -0.651; in test [4], -2.62; in test [5] it was -4.22; in test [6], 1.72. The z-score in test [7] is 0.982 (inactive); in test [8] it was -0.804; in [9] it was -0.969; in [10], -1.3 (inactive); in test [11], 0.0452; in [12], -4.51 (inactive). In addition, the z-score was -2.01 (inactive) in [13]; -0.844 (inactive) in test [16]; -2.1 (inactive) in [17]; -1.67 (inactive) in [18]; -1.75 in [19]. Also, the results for the composite z-score in test [14] and in [20] were -0.245 (inactive) and 0.0909, respectively.
For the compound `CCCC=C(CCC)[C@@H](NS(=O)(=O)c1ccc(C(F)(F)F)cc1)c1ccc(-c2ccccc2)cc1`, the z-score in test [1] is -0.91; in test [2], -0.988; in test [3], -0.396; in test [4], -0.5; in test [5], -2.65; in test [6] it was 0.285. The z-score in test [7] is 0.33 (inactive); in test [8], 0.342; in test [9], -1.15; in test [10] it was 2.3 (inactive); in test [11], 2.18; in test [12], 1.05 (inactive). In addition, the z-score in test [13] is 1.14 (inactive); in test [15], -1.16 (inactive); in test [16], 1.41 (inactive); in test [17], 0.0852 (inactive); in test [18], -0.839 (inactive); in [19], 0.719. The composite z-score in test [14] was 0.472 (inactive); in [20] it was 0.0264.
